# Source: PubChem (several laboratories)
# NR0B1 inh: inhibits human nuclear receptor DAX1 | P51843 | HEK293 Gal4-DAX1 luciferase reporter, luminescence | inhibition, % at 6.75 µM | 340,000 tested, 0.99% active | AID 504766;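 active = inhibition above the mean over all tested compounds plus 3 SD, cut at about 4.2% in these data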;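 note: 0% = DAX1-transfected cells with DMSO and 100% = empty-vector control cells with DMSO; inhibition shows as a rise in luminescence from relieved DAX1 repression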
# Target sequence (P51843 207-470 limits assumed): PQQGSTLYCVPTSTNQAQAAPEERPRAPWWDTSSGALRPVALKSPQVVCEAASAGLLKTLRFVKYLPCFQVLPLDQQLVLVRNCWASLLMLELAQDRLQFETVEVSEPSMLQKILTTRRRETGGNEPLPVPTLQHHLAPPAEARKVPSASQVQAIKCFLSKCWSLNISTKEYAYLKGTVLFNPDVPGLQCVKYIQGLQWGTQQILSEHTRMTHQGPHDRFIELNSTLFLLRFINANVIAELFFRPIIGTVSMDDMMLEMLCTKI
# AHR activator: activators of human aryl hydrocarbon receptor | P35869 | AHR-responsive luciferase reporter cells, luminescence | activation, % at 5 µM | 320,000 tested, 2.5% active; in the data active = activation above about 47%;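 note: 0% = vehicle wells and 100% = reference agonist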
# HSF-1 act: increases HSF-1 driven luciferase reporter signal; NIH3T3-HGL HSF-1 luciferase reporter, MG132, 8 h; 100% = twice DMSO control signal; activation, % at 9 µM; 300,000 tested, 1.7% active;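 active = mean replicate activation of at least 50% with a set share of replicates each reaching 50%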;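 note: 0% = median of the neutral control wells and 100% = twice that signal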
# HSF1 inhib: HSF1 inhibition | NIH3T3-HGL HSE-luciferase, MG132-induced, luminescence 8 h; active compounds read low | 300,000 tested, 0.77% active | activity change, negative = inhibition, % at 7.5 µM (by protocol);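 active = more than half of replicate wells show activity change below -50%, luminescence cut by over half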;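 note: luciferase reports HSF-1 transcriptional activity via heat shock element; 0% = median of DMSO wells and -100% = zero luminescence signal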
# FXN GAA850 act: activators of GAA850 frataxin (FXN) promoter; HEK293 lucGAA850 FXN promoter luciferase reporter, 24 h; percent of 10 µM SAHA response; activation, % at 6 µM; 360,000 tested, 0.56% active;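 active = activation above the average of all compounds screened plus 3 SD, cutoff fixed separately per campaign, cut at about 7.5% in these data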;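 note: 0% = DMSO wells and 100% = 10 µM SAHA wells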
# AHR act confirm: human AHR activation, confirmation; 2,300 tested, 87% active; human cells, AHR-responsive luciferase reporter, luminescence; shares compounds with AHR activator; activation, % at 9 µM; in the data active = activation above about 49%;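 note: HepG2 hepatoma cells carrying a DRE-driven firefly luciferase reporter; 0% = vehicle wells and 100% = reference agonist wells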
# PXR counter: counter-screen for AHR activators: human PXR activators; shares compounds with AHR activator; cell-based PXR reporter, luciferase luminescence; activation, % at 11.6 µM; 2,300 tested, 88% active; AID 434939; in the data active = activation above about 11%;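 note: human hepatoma DPX-2 cells expressing full-length human PXR; 0% = DMSO and 100% = reference agonist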
# * hit, by the source's call; u = inconclusive; x = not tested or not shown. Shown are actives, neighbours in structure and some others; about 5.4% of the full set was active somewhere.
SMILES,NR0B1 inh,AHR activator,HSF-1 act,HSF1 inhib,FXN GAA850 act,AHR act confirm,PXR counter
C/C(=N\Nc1cccc2cccnc12)c1ccc(N)cc1,2,29,28,13,4,x,x
CC(=O)Cc1cc(O)c2ccccc2c1OC(=O)c1ccccc1,0,93*,u,19,0,98*,16*
COc1ccccc1N(CC(=O)Nc1ccc2c(c1)OCO2)S(=O)(=O)c1ccccc1,-1,98*,-2,-2,-3,97*,187*
COc1ccc(Cl)cc1-c1cc(C(=O)NCc2cccc(C(F)(F)F)c2)[nH]n1,x,x,x,x,-1,x,x
CS(=O)(=O)c1nc([N+](=O)[O-])nn1CCCc1ccccc1,1,-1,26,18,3,x,x
CCCc1nc(NC(=O)c2ccccc2)nc(NC(=O)c2ccccc2)n1,-1,16,26,10,0,x,x
Cc1cc(NC(=O)c2ccccc2-c2ccccc2)ccc1Br,-1,94*,19,7,-2,93*,153*
CC(C)c1ccccc1NC(=O)Nc1nnc([C@@H]2C[C@H](O)[C@@H](CO)O2)s1,x,x,x,x,2,x,x
N#C/C(=C\N1CCCCC1)S(=O)(=O)c1ccc(Cl)cc1,x,0,3,8,-1,x,x
c1ccc(-c2nnc3sc(-c4csc5c4CCCC5)nn23)cc1,0,97*,5,7,7,136*,38*
Cc1ccc2cc3c(NC(=O)c4ccco4)nn(C)c3nc2c1,0,82*,12,-1,-2,97*,2
COC(=O)[C@@]1(C)[C@H]2C(=O)N(C)C(=O)[C@H]2[C@H]2CN=C(SCc3ccc(Cl)cc3)N21,0,x,x,x,3,x,x
CCN(Cc1ccccc1)C(=O)c1c(-c2ccccc2Cl)noc1C,0,-1,11,5,-1,x,x
CC(C)OC(=O)/C(=C/c1ccc2c(c1)c1ccccc1n2C)NC(=O)c1ccccc1,0,80*,27,20,0,97*,183*
Fc1cccc(NC(=S)Nc2cccc3ccccc23)c1,1,82*,24,7,1,62*,100*
Cc1ccc(/C=N/NC(=O)c2cccs2)s1,1,130*,43,14,5,45,28*
CC(=O)Nc1ccc(S(=O)(=O)N(Cc2ccco2)Cc2cc3ccccc3[nH]c2=O)cc1,-1,3,19,-5,-5,x,x
O=C(Nc1ccc(F)cc1)c1cnc(-c2ccccc2)nc1-c1ccccc1,0,124*,-1,9,-1,53*,81*
COC(=O)NCc1ccc(Cl)c(Cl)c1,-1,-1,6,0,1,x,x
CC(=O)Nc1ccc(N=NC2C(=O)N(C(N)=S)N=C2C)cc1 (stereo unspecified),1,104*,10,6,3,112*,16*
Cc1nnc(N/N=C/c2ccc(-c3ccccc3F)o2)n1N,-2,109*,37,27,3,75*,24*
Nc1c(C(=O)Nc2ccc(Cl)cc2)oc2ccccc12,4.3*,107*,31,26,5,132*,60*
Cn1ccc2cc(NC(=O)Nc3cccnc3)ccc21,0,89*,1,0,3,55*,21*
O=C(CCc1ccc(S(=O)(=O)N2CCOCC2)cc1)Nc1ccc(F)c(F)c1F,0,5,x,x,2,x,x
CC(NC(=O)c1cc(F)c(F)c(F)c1F)c1ccc(-n2ccnc2)cc1 (stereo unspecified),-1,96*,-8,-6,0,50*,18*
SMILES,NR0B1 inh,AHR activator,HSF-1 act,HSF1 inhib,FXN GAA850 act,AHR act confirm,PXR counter
CN(C1CCCC1)C1CCN(C(=S)Nc2cc(F)cc(F)c2)CC1,0,-2,-2,1,3,x,x
Cc1c(OC(C)C(=O)NCC2CCC(C(=O)O)CC2)ccc2c(-c3ccccc3)cc(=O)oc12 (stereo unspecified),0,-1,6,-3,1,x,x
CC(=O)C(Cc1ccccc1)NC(=O)CN1CCc2ccccc2C1 (stereo unspecified),1,2,16,4,1,x,x
COc1cc2ccccc2cc1C(=O)Nc1ccc(Cc2ccncc2)cc1,-1,46,9,-1,-2,x,x
COc1ccccc1Nc1nc(N)nc(-c2oc3ccccc3c2C)n1,-1,10,15,-2,2,x,x
Cc1ccc(-c2nc3cccnc3s2)cc1NS(C)(=O)=O,1,142*,21,7,6,121*,37*
Cc1c(C(=O)Nc2nnc(C3CC3)s2)oc2ccccc12,1,111*,x,x,6,136*,55*
Cc1cc2oc(C(=O)NCc3ccncc3)c(C)c2cc1C,-1,89*,12,5,1,50*,28*
CCC(=O)N(CCc1ccccc1C)Cc1cc2ccc(C)cc2[nH]c1=O,0,4,11,-7,-1,x,x
Clc1nnc(N/N=C/c2ccccc2)c2ccccc12,1,82*,23,21,6,110*,23*
Cn1cccc1C(=O)C(=O)Nc1cccc(Cl)c1Cl,1,92*,36,29,6,104*,10*
C/C(=N\Nc1nc2ccccc2s1)c1ccc2c(c1)OCO2,1,90*,-9,-2,2,112*,31*
Nc1nc2ccccc2n1/N=C/c1ccc(Br)cc1,1,88*,x,x,3,102*,19*
CCN(CC)c1ccc(/C=N/NC(=O)C2CC2)cc1,1,85*,6,2,0,77*,44*
Cc1cc2ncn(/N=C/c3ccc([N+](=O)[O-])s3)c2cc1C,0,12,25,14,3,x,x
CCN(CC)S(=O)(=O)c1c(OC)cc(C)c(Cl)c1C,-1,10,14,6,3,x,x
COc1ccc(NC(=O)C2(C)Cc3c(-c4ccc(N(C)C)cc4)ccnc3O2)cc1OC (stereo unspecified),x,x,x,x,0,x,x
Cc1cccc(NC(=O)c2cnc3sccn3c2=O)n1,1,168*,6,11,3,135*,14*
C/C(=C1/C(=O)N(c2ccc([N+](=O)[O-])cc2)N=C1c1ccccc1)N(C)C,x,87*,x,x,x,37,29*
Fc1cccc2sc(Nc3nc4cc5c(cc4s3)OCO5)nc12,1,130*,36,22,5,121*,12*
CSC(=S)N/N=C/c1ccc(Br)cc1,-1,20,37,7,1,x,x
O=C(NCc1nnnn1-c1ccc(Cl)cc1)C(=O)c1c[nH]c2ccccc12,2,x,x,x,0,x,x
O=C(Nc1ccc(F)cc1)c1nsc(Cl)c1Cl,3,83*,49,14,8,222*,40*
COc1cc(/C=C2\NC(=S)NC2=O)ccc1OCc1cccc(C(=O)O)c1,0,5,-17,-12,7,x,x
